Source: PubChem BioAssay
IL-1B inflam inh: qHTS for Inhibitors of Inflammasome Signaling: IL-1-beta AlphaLISA Primary Screen. THP-1 LPS/ATP IL-1B secretion, AlphaLISA, 16 h; hits give low values. activity change, % at 57.5 µM. actives 4.7% (n = 360,000). AID 743279, 2014; in the data active means activity change below about -50%; inconclusive means mostly about -30% to -49%; further: on the % scale 0 is the no-effect control and ±100 the full control effect
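Secreted IL-1B measured by AlphaLISA bead assay after 16 h compound exposure of THP-1 cells; compounds (final up to 57.5 uM) added 1 h before LPS (250 ng/mL) and ATP (1.25 mM) stimulation; lower signal means less secretion.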
TDP1 cell CPT: qHTS for Inhibitors of human tyrosyl-DNA phosphodiesterase 1 (TDP1): qHTS in cells in presence of CPT; chicken DT40 Tdp1-/-;hTDP1 cells + 20 nM CPT, ATP luminescence, 48 h; Potency, µM (titrated, usually from 46.2 µM), for the others: at the highest dose activity change, negative = growth inhibition, hits mostly inhibitors; actives 12% (n = 420,000); further: potency means the concentration at half of the fitted maximal effect; on the % scale 0 is the no-effect control and ±100 the full control effect; nearly all actives have a fitted effect of over 55% in size
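Cell growth measured by CellTiter-Glo luminescence after a minimum 48 h, 37 C compound exposure with 20 nM CPT in Tdp1-knockout DT40 cells stably expressing hTDP1, seeded 400/well; qHTS titration format.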
TDP1 cell noCPT: qHTS for Inhibitors of human tyrosyl-DNA phosphodiesterase 1 (TDP1): qHTS in cells in absence of CPT | DT40 Tdp1-/- hTDP1 cells, no CPT, ATP luminescence, 48 h | Potency, µM (doses to about 46.2 µM), for the others: at the top dose activity change, negative = growth inhibition, usual class: inhibitors | actives 15% (n = 420,000); further: potency means the concentration at half of the fitted maximal effect; on the % scale 0 is the no-effect control and ±100 the full control effect; nearly all actives have a fitted effect of over 55% in size
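A cellular qHTS used chicken DT40 cells lacking endogenous Tdp1 but carrying stably transfected human TDP1. Compounds were applied without camptothecin, and cell growth kinetics were judged by ATP-dependent luminescence after ≥48 hr.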
TGFb SMAD3 inh: qHTS for Inhibitors of TGF-b; actives 1.2% (n = 410,000); HepG2 CAGA-GFP TGF-b/SMAD3 reporter, GFP fluorescence, 18 h; TGF-beta stimulated, 500 pg/mL final; Potency, µM (highest dose often 46.1 µM), for inactives: at the highest dose activity, negative = inhibition, most hits filed as inhibitors; further: potency means the concentration at half of the fitted maximal effect; on the % scale 0 is the no-effect control and ±100 the full control effect; nearly all actives have a fitted effect of over 65% in size
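GFP signal (ex488/em500-530) from TGF-beta-stimulated HEPG2 CAGA-GFP cells, 500 pg/mL final, 18 h at 37 degrees C in DMEM plus 1% FBS, normalized to unstimulated and DMSO-stimulated controls.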
HepG2 viability: qHTS for Inhibitors of TGF-b: Cytotox Counterscreen; Potency, µM (top dose mostly 46.1 µM), for inactives: at the top dose activity change, negative = cytotoxicity, actives largely listed as cytotoxic; HepG2 CAGA-GFP viability, ATP luminescence, 18 h; actives 0.76% (n = 410,000); further: potency means the concentration at half of the fitted maximal effect
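CellTiter-Glo luminescence gave cytotoxicity after 18 hours at 37 degrees C. The cells were HepG2 CAGA-GFP in 1% FBS DMEM, stimulated with 500 pg/mL TGF-beta after compound addition. %Activity was normalised to no-cell wells (complete cell-killing) and DMSO (no toxicity), and curves were fitted and classified.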
TDP1 inh: qHTS Assay for Inhibitors of Tyrosyl-DNA Phosphodiesterase (TDP1); Tyrosyl-DNA phosphodiesterase 1 (Homo sapiens), Q9NUW8; recombinant TDP1, AlphaScreen DNA substrate cleavage; Potency, µM (highest dose often 130 µM), for the others: at the top dose activity change, negative = inhibition, most hits filed as inhibitors; actives 0.28% (n = 350,000); AID 485290, 2010; further: potency means the concentration at half of the fitted maximal effect; on the % scale 0 is the no-effect control and ±100 the full control effect; nearly all actives have a fitted effect of over 40% in size
Target sequence (Q9NUW8 whole entry, looked up): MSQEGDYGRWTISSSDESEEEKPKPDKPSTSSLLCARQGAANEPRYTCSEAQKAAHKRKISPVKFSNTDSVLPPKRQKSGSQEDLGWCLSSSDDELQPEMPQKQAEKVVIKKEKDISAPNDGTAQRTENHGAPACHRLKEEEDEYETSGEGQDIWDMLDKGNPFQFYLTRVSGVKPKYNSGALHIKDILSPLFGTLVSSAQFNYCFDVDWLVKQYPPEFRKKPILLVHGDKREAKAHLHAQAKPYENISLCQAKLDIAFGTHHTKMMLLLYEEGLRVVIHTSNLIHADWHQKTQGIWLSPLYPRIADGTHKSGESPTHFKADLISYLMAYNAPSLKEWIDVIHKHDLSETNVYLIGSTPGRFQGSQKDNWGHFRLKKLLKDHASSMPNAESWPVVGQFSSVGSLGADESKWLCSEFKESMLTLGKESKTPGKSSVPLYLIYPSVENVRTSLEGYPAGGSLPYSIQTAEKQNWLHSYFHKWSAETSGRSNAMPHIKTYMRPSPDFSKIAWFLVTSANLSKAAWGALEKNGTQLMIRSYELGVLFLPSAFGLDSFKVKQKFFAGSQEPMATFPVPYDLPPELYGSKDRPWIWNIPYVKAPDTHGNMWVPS
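E. coli-derived human Tdp1, 1 nM final. Cpd preinc 15 min RT; substrate 15 nM final, 5 min RT; AS bead mix 10 ug/ml final, 10 min RT. Signal loss = tyrosine-FITC cleavage. No-enzyme wells = max signal.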
Starred values were filed as active, the others as inactive; ? = inconclusive; . = no result given; [ ] = remark or other dose. A selection: hits, their analogues and other compounds. The true share with any hit is near 19%. Unless noted, the call rests on the fitted dose curve; in most records, active means well fitted curve in the direction sought with a large enough effect; inconclusive means small, poorly fitted or top-dose-only effect, or another doubt; inactive means no such curve, though single readings can be large; an effect the other way counts as inactive or inconclusive.

SMILES	IL-1B inflam inh	TDP1 cell CPT	TDP1 cell noCPT	TGFb SMAD3 inh	HepG2 viability	TDP1 inh
CC1CCCC(C)N1NC(=S)Nc1ccc(OC(F)F)cc1 (stereo not drawn)	6	21µM*	?	-6%	-17%	9%
Cc1ccc(NC(=O)CSCC(=O)N(C)Cc2c(F)cccc2Cl)cc1	-13	18µM*	26µM*	-14%	-21%	.
CS(=O)(=O)Nc1cccc(-c2nccc(NCc3cccs3)n2)c1	.	-25%	-18%	.	.	.
Nc1ccn([C@@H]2O[C@H](CNC(=O)[C@H]3CCC(=O)N3)[C@@H](O)[C@H]2O)c(=O)n1	21	11%	-7%	18%	17%	.
CCN(CC)C(=O)CN(c1cc2c(cc1OC)oc1ccccc12)S(=O)(=O)c1ccccc1	-12	18µM*	?	?	6%	1%
COc1ccc(S(=O)(=O)NCCc2nnc3ccc(SCC(=O)Nc4cc(C)cc(C)c4)nn23)cc1	.	21µM*	?	55%	-50%	5%
CC[C@H](C)[C@H](NC(=O)[C@H](CC(C)C)NC(=O)[C@H](CC(N)=O)NC(=O)[C@@H](NC(=O)[C@@H](N)Cc1ccc(O)cc1)[C@@H](C)CC)C(=O)N[C@@H](Cc1ccc(O)cc1)C(=O)N[C@@H](CCCN=C(N)N)C(=O)N[C@@H](CC(C)C)C(=O)N[C@@H](CCCN=C(N)N)C(=O)N[C@@H](Cc1ccc(O)cc1)C(N)=O	.	.	.	.	.	13%
CN(C)c1ccc(/C=C/c2ccc3cc(N(C)C)ccc3n2)cc1	.	13µM*	?	-7%	-44%	.
Cc1onc(-c2ccccc2Cl)c1C(=O)N[C@H]1C(=O)N2[C@H]1SC(C)(C)[C@H]2C(=O)O	.	.	.	.	.	13%[21 µM]
CC(c1ccccc1)N1CCn2c(nc3cc(NC(=O)NC4CCCCC4)ccc32)C1 (stereo not drawn)	77	22µM*	22µM*	51%	-23%	11%
COc1cc(C(=O)Oc2ccc(/C=N/NC(=O)c3ccncc3)cc2)cc(OC)c1OC	6	-9%	-15%	5%	5%	2%[56.1 µM]
CCOc1ccc(N(CC)S(=O)(=O)N2CCCC(C(=O)NCc3ccccc3Cl)C2)cc1 (stereo not drawn)	.	21µM*	21µM*	?	-17%	0%
CCNc1ncc2nc(-c3cccs3)c(=O)n(-c3ccc(OC)cc3)c2n1	.	-15%	?	.	.	.
CCn1c(=O)n(-c2ccc3c(c2)OCO3)c2nc(-c3cc(OC)ccc3OC)nc(C(N)=O)c21	.	11%	-16%	-30%	-12%	8%
Cc1ccc(Nc2nc(N)c([N+](=O)[O-])c(NCc3ccccc3)n2)cc1	.	-30%	?	?	-62%	8%
Cc1ccc(Cn2c(C(=O)O)c(CNCc3ccc(OC(C)C)cc3)c3ccc(C)cc32)cc1	.	16µM*	?	?	-106%	10%
Cc1cccc(-c2nc(C)c(CCNC(=O)C(=O)Nc3ccccc3C#N)s2)c1	.	.	.	-7%	-7%	4%
COc1cc([N+](=O)[O-])ccc1NC(=O)CSc1ccccn1	.	.	.	.	.	6%
O=C(Cn1nc2c(cc1=O)CCCC2)NCc1ccc(Cl)cc1	.	16µM*	18µM*	?	-6%	1%
O=C(/C=C/c1ccccc1O)c1ccc(Cl)cc1	?	21µM*	23µM*	-6%	5%	.
COc1ccc(CNC(=O)c2ccc3c(c2)N(Cc2ccccc2F)C(=O)c2ccccc2S3=O)cc1 (stereo not drawn)	.	-7%	?	?	-20%	8%
COc1ccc(C)cc1NC(=O)Cn1c(=O)nc(-c2ccccc2F)c2cc(Cl)ccc21	.	-5%	-1%	10%	13%	1%
CNc1ccc(C(=O)c2ccccc2C(=O)O)cc1[N+](=O)[O-]	-16	-3%	?	-5%	-5%	0%
CN(C)c1ccc(CNC(=O)c2cc3ccccn3n2)cc1	.	-11%	-11%	0%	-8%	3%
CCOC(=O)C1(Cc2ccc(OC)cc2)CCN(C(=O)CCn2cccn2)CC1	20	-10%	?	-29%	-7%	.
